From ChEMBL document CHEMBL3433997, “St. Jude Leishmania screening dataset” (2016) come the findings set out here.

By inhibition is commonly meant the relative decrease from the control value, in per cent.

Holding throughout (assay type): functional
The target of assay [1] is Solute carrier family 2, facilitated glucose transporter member 1 (Homo sapiens) (UniProt P11166). In words: ST_JUDE_LEISH: Cytotoxicity at 2uM final concentration against transgenic Leishmania Mexicana promastigotes LmGLUT1 that are glucose transport deficient and complemented with the human glucose transporter GLUT1. Activity is measured by DNA content using SYBR green in vitro.

The target of assay [2] is Hexose transporter 1 (Plasmodium falciparum) (UniProt O97467). Description: ST_JUDE_LEISH: Cytotoxicity at 2uM final concentration against transgenic Leishmania Mexicana promastigotes LmPfHT that are glucose transport deficient and complemented with the Plasmodium falciparum hexose transporter. Activity is measured by DNA content using SYBR green in vitro.
Assay [3] deals with Glucose transporter (Leishmania mexicana) (UniProt O61059). In words: ST_JUDE_LEISH: Cytotoxicity at 2uM final concentration against transgenic Leishmania Mexicana promastigotes LmGT2 that are glucose transport deficient and complemented with the L. Mexicana glucose transporter 2. Activity is measured by DNA content using SYBR green in vitro.

SMILES strings stand for the structures.

Solute carrier family 2, facilitated glucose transporter member 1 (Homo sapiens), sequence (P11166 whole entry): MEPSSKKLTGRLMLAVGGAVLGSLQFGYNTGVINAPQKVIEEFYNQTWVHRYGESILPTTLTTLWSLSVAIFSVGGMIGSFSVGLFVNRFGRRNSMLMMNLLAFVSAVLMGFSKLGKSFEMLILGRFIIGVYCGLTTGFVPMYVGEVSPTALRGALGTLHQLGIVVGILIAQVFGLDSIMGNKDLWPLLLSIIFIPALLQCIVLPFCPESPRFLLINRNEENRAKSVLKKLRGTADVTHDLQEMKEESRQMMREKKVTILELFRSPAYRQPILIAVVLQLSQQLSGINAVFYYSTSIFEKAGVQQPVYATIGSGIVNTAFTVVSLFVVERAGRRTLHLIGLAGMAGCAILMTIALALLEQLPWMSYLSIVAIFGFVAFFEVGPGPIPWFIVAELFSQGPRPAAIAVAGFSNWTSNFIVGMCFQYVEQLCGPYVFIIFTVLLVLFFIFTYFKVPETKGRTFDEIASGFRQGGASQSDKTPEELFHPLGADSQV

As for `O=C(NC1CCC(CCN2Cc3cccc(F)c3C2)CC1)c1cccc(-c2cccnc2)c1` (stereo unspecified), the inhibition in assay [1] is 0.7%; in assay [2] it was 1.22%; in assay [3] it was -1.89%.
With `O=C(/C=C/c1ccccc1Cl)Nc1ccc(Br)c(OCCN2CCN(CCN3CCCC3)CC2)c1`, the results for the inhibition in assay [1], in assay [2] and in assay [3] were 4.13%, 3.71% and 4.6%, respectively.
For `Cc1onc(-c2ccccc2)c1-c1nc(NC2CCCC(C)C2)no1` (stereo unspecified), the inhibition in assay [1] was 2.36%; in assay [2], -1.49%; in assay [3] it was 3.54%.
In the case of `CC(=O)Nc1ccc(CNCCc2ccc(NC(=O)c3cc(Cl)cc(Cl)c3)cc2)cc1`, the inhibition in assay [1] is -0.73%; in assay [2], 0.23%; in assay [3], -1.09%.
Consider `CC(NCC(O)Cn1c2ccccc2c2ccccc21)c1ccccc1` (stereo unspecified), for which the figures for the inhibition in assay [1], in assay [2] and in assay [3] were 0.86%, 1.68% and -1.46%, respectively.
For the molecule `NC1CCCN(Cc2cccc(-c3ccc(-c4nc5ccccc5[nH]4)cc3)c2)C1` (stereo unspecified), the results for the inhibition in assay [1], in assay [2] and in assay [3] were 7.18%, 5.94% and 8.63%, respectively.
For `CC(C)c1ccc(CN(C)CCCCNC(=O)c2ccc(NC(=O)c3ccc(Cl)cc3)cc2)cc1` the same measures were -0.05%, -0.96% and -1.07%.
The corresponding values for `COc1cc(NCC(O)CNc2cc(OC)c3ccccc3n2)nc2ccccc12` are 33.2%, 12.5% and 4.93%.
The corresponding values for `O=C(/C=C/c1ccc(Cl)c(Cl)c1)NCCCCCN1CCCN(C(=O)Nc2ccc(OC(F)F)cc2)CC1` are 3.05%, 1.15% and 0.91%.
As to `O=C(Nc1cccc(CN2CCN(Cc3ccc(O)cc3)CC2)c1)c1ccc(Cl)c(Cl)c1`, the inhibition in assay [1] stood at 3.5%; in assay [2], 5.27%; in assay [3], 2.47%.
As for `c1cc(-c2ccc(CN3CCN(c4ccncc4)CC3)cc2)cc(-c2nc3ccccc3[nH]2)c1`, the inhibition in assay [1] stood at 1.81%; in assay [2] it was 3.51%; in assay [3], 2.1%.
As for `Cc1cccn2c(=O)c3cc(C(=O)NC4CCCCC4)c(=N)n(CCCn4ccnc4)c3nc12`, the values for the inhibition in assay [1], in assay [2] and in assay [3] were -2.65%, -2.23% and -4.98%, respectively.
As for `O=C(Nc1ccc(Cl)cc1)c1ccc(CN2CCCN(Cc3ccc(F)cc3)CC2)cc1`, the inhibition in assay [1] is 5.91%; in assay [2], 1.23%; in assay [3], 0.03%.
`Nc1c(I)cc(C(=O)Nc2ccc3nc4c(c(N)c3c2)CCCC4)cc1I`: the results for the inhibition in assay [1], in assay [2] and in assay [3] were 2.52%, 1.16% and 1.17%, respectively.
For `CC(=O)Nc1ncc(C(=O)Nc2cccc(-c3ccc(-c4nc5ccccc5[nH]4)cc3)c2)s1`, the inhibition in assay [1] came to 1.69%; in assay [2], 1.26%; in assay [3], 1.08%.
For the molecule `Cc1[nH]c2c(C)cccc2c1C1CCN(CCC2CCN(C(=O)/C=C/c3ccc(Cl)c(Cl)c3)CC2)CC1`, the inhibition worked out at 3.84% in assay [1], 3.13% in assay [2] and 2.49% in assay [3].
For the molecule `COc1ccc(-c2ccc(CNC(=O)c3cccc(C#N)c3)c(F)c2)cc1CN1CCCN(C)CC1`, the inhibition in assay [1] was 0.77%; in assay [2] it was -4.93%; in assay [3] it was 0.55%.
On to `CCCO[C@H](C(=O)OC)[C@@H](CC1Cc2ccccc2C1)C(=O)NCCC1=CCCCC1`, for which the inhibition was determined as 1.54% in assay [1], 1.34% in assay [2] and 2.2% in assay [3].
The corresponding values for `CCCNC[C@@H](O)[C@H](Cc1ccccc1)NC(=O)c1cc(NCC)cc(N2CCCCS2(=O)=O)c1` are 1.97%, 2.32% and 2.85%.
Regarding `COc1cc(F)c2ncc(F)c([C@@H](O)CN3CCC(NCc4cc5c(cn4)OCCO5)CC3)c2c1`, the inhibition in assay [1] was found to be 1.43%; in assay [2], 2.18%; in assay [3], 2.06%.
In the case of `O=c1cc(NCCCNCc2cc3c(Cl)cccc3s2)[nH]c2ccccc12`, the figures for the inhibition in assay [1], in assay [2] and in assay [3] were -1.61%, -0.8% and -2.02%, respectively.
Regarding `COc1ccc(CN2CCN(CC(=O)Nc3cc(Cl)ccc3-n3cncn3)CC2)cc1F`, the results for the inhibition in assay [1], in assay [2] and in assay [3] were -1.01%, 1.82% and -0.67%, respectively.
The corresponding values for `CC(C)CSc1cc(C(=O)Nc2cc(Cl)ccc2O)ccn1` are -0.74%, -0.12% and -2.72%.
For the molecule `Cc1ccc(C2CC(=O)CC(c3ccccn3)C2[N+](=O)[O-])cc1` (stereo unspecified), the inhibition in assay [1] is -0.44%; in assay [2], 0.92%; in assay [3], -0.46%.
With `Cc1ccc2c(=NN=CC=Cc3ccccc3)cc(C)[nH]c2c1`, the inhibition worked out at 1.49% in assay [1], 5.52% in assay [2] and 2.88% in assay [3].
As to `CO/C(=C\C=C\c1cc2cc(Cl)ccc2[nH]1)C(=O)NCCCN1CCN(c2cc(Cl)ccc2OC)CC1`, the inhibition in assay [1] was 1.52%; in assay [2], 1.33%; in assay [3], -1.6%.
In the case of `CS(=O)(=O)c1ccccc1CNC(=O)c1ccc(-c2cccc(-c3nc4cc(C(F)(F)F)ccc4[nH]3)c2)cc1`, the inhibition turned out to be 2.96% in assay [1], 2.74% in assay [2] and 2.22% in assay [3].
Take `CCn1c(-c2nonc2N)nc2c(C#CC(C)(C)O)ncc(OCCNCCc3ccc(OC)cc3)c21`: the inhibition in assay [1] was determined as 5.15%; in assay [2] it was 9.69%; in assay [3], 2.23%.
The corresponding values for `COc1cccc(C(=O)Nc2ccc(Nc3nc(C)cc(N(C)C)n3)cc2)c1` are 12.8%, 9.13% and 7.09%.
As for `CC(=O)Nc1ccc(OCCN(Cc2ccccc2OC(F)(F)F)c2ccc(C(F)(F)F)c(C#N)c2)c(Cl)c1`, the inhibition in assay [1] was determined as 2.43%; in assay [2], 2.88%; in assay [3], 4.14%.
Take `CC(=O)c1ccc(NC(=O)NNC(=O)c2ccc(CCN3CCC(c4nc(COCC(F)(F)F)c(-c5ccc(F)cc5)o4)CC3)cc2)cc1`: the values for the inhibition in assay [1], in assay [2] and in assay [3] were 0.31%, 0.69% and -1.37%, respectively.
`CCCCNC[C@@H](O)[C@H](Cc1ccccc1)NC(=O)c1cc(NCC)cc(N2CCCCS2(=O)=O)c1`: the inhibition in assay [1] was 4.19%; in assay [2], 2.9%; in assay [3], 3.45%.
For `Cc1noc(-c2ccc3c(c2)CCN(CCC2CCC(NC(=O)/C=C/c4cccc(Cl)c4)CC2)CC3)n1` (stereo unspecified) the same measures were 1.02%, 0% and 0.68%.
For `COc1ccc(N2C(=O)C3C(C2=O)C2(C)c4ccccc4C3(C)c3ccccc32)c([N+](=O)[O-])c1` (stereo unspecified), the values for the inhibition in assay [1], in assay [2] and in assay [3] were 9.9%, 8.14% and 9.94%, respectively.
On to `Cc1c(CN2CCC(N3CCC(C(=O)NC4CC4)CC3)CC2)[nH]c2c(Cl)cccc12`, for which the results for the inhibition in assay [1], in assay [2] and in assay [3] were 9.37%, 11.6% and 9.75%, respectively.
For `COc1ccc2nccc([C@@H](O)CN3CCC(NS(=O)(=O)c4cc5c(cc4Cl)SCC(=O)N5)CC3)c2c1` the same measures were 1.57%, 1.6% and -0.41%.
Consider `CNC(=O)CNC(=O)COc1cccc2ccccc12`, for which the inhibition in assay [1] came to 2.49%; in assay [2], 1.21%; in assay [3] it was 2.7%.
On to `O=C(CCCCCNC(=O)c1ccc(O)c(-c2ccc(Cl)c(Cl)c2)c1)NCc1cccc(C(F)(F)F)c1`, for which the figures for the inhibition in assay [1], in assay [2] and in assay [3] were -1.4%, -1.74% and -4.05%, respectively.
The corresponding values for `COc1ccc(CNC2Cc3ccccc3C2)cc1-c1cccc(S(=O)(=O)NCCN2CCCC2)c1` are 4.54%, 1.69% and 3.08%.
For `COc1ccc2nccc([C@@H](O)CN3CCC(NCc4cc5ccc(C#N)cc5[nH]4)CC3)c2c1`, the inhibition came out at 13.5% in assay [1], 12.8% in assay [2] and 9.02% in assay [3].
For `Cc1c(Cl)ccc2c(C(=O)Nc3ccncc3)cc(-c3cccnc3)nc12`, the inhibition is -4.52% in assay [1], -2.06% in assay [2] and -2.1% in assay [3].
With `O=C(/C=C/c1ccc(Cl)c(Cl)c1)NCCCCCN1CCC(NC(=O)c2ccc(F)cc2F)CC1`, the inhibition in assay [1] is -3.32%; in assay [2], 5.55%; in assay [3], -1.5%.
In the case of `c1ccc2c3c(ccc2c1)Sc1c(ccc2ccccc12)N3`, the inhibition in assay [1] was determined as 6.27%; in assay [2], 5.61%; in assay [3] it was 5.33%.
In the case of `COc1ccc2c(=NN=Cc3ccc(OC)c4ccccc34)cc(C)[nH]c2c1`, the values for the inhibition in assay [1], in assay [2] and in assay [3] were 0.09%, 1.71% and 1.11%, respectively.
The corresponding values for `CCCN1CCN(CCNc2c3ccccc3nc3ccccc23)CC1` are 96.4%, 97.2% and 94.2%.
For `COc1ccccc1NC(=O)Nc1ccc(-c2ccc(-c3nc4cccc(C)c4[nH]3)s2)cc1` the same measures were 3.53%, 1.17% and 1.64%.
The corresponding values for `CC(CON1C(N)=NC(N)=NC1(C)C)c1ccc(Cl)cc1Cl` (stereo unspecified) are 23.2%, 37.1% and 24.2%.
